Assay results taken from PubChem BioAssay (NCATS).
Inconclusive results are not listed. Activity calls are given as the source filed them. Unless noted, calls follow the shape of the dose curve; as a rule, active = well fitted curve in the direction sought with a large enough effect; inconclusive = small, poorly fitted or top-dose-only effect, or another doubt; inactive = no such curve, though single readings can be large; an effect the other way counts as inactive or inconclusive.

Experiments:
[1] = system: Zika virus NS2B-NS3 protease (unlinked complex); test: Primary screen GU Rhodamine qHTS for Zika virus inhibitors: Unlinked NS2B-NS3 protease assay (AID 1347159); also: nearly all actives have a fitted effect of over 60% in size; also: potency is read from the fitted curve at half-maximal effect; as to activity change, negative = inhibition: % is scaled to controls: 0 for no effect and ±100 for the full control effect
Outline: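 Noncovalent NS2B hydrophilic domain/NS3 protease complex (25 nM final) in 10 mM Tris-HCl pH 8.0, 0.01% Tween 20, preincubated 15 min with compounds (up to 114 microM), then 1.5 microM Rhodamine110 substrate. Fluorescence change over 15 min fitted to 4-parameter Hill.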

[2] = Primary qHTS for inhibitors of nuclear receptor binding SET domain protein 2 (NSD2) in an isogenic RCH-ACV NSD2 p.E1099K mutant (9B) (AID 1645876); also: nearly all actives have a fitted effect of over 70% in size; also: potency is read from the fitted curve at half-maximal effect
[3] = Primary qHTS for inhibitors of nuclear receptor binding SET domain protein 2 (NSD2) in an RCH-ACV wild type WT cells (2C) (AID 1645877); also: nearly all actives have a fitted effect of over 70% in size; also: potency is read from the fitted curve at half-maximal effect
[4] = Primary redox qHTS assay for identification of artifact compounds. (AID 1845223); also: potency is read from the fitted curve at half-maximal effect
Outline: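 Amplex Red (25 uM) and HRP (250 mU/mL) in HBSS, with compounds for 15 min, then 250 uM DTT for 30 min, room temperature, dark. Fluorescence 525/598 nm read; normalized to DMSO and 10 uM DA3003; Hill fit.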

HEK293 = test: Cytotoxic Profiling of Annotated Libraries Using Quantitative High-Throughput Screening (AID 1296008); settings: Five cell lines viability, CellTiter-Glo ATP luminescence, 48-72 h; max response: stronger effect = lower value; also: nearly all actives have a fitted effect of over 60% in size; also: potency is read from the fitted curve at half-maximal effect; as to max response: % is scaled to controls: 0 for no effect and ±100 for the full control effect
Outline: (§1)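 Compounds were pin-transferred onto cells and incubated 48 or 72 hr at 37 degree Celsius, 95% humidity. CellTiter-Glo was added, plates sat 10 min at room temperature, then ATP-coupled luminescence was imaged as the viability read-out.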

KB-3-1 = test: as above; settings: Five cell lines viability, CellTiter-Glo ATP luminescence, 48-72 h; max response: stronger effect = lower value
Outline: as §1

[5] = Primary fluorescence-based thiol-reactive (MSTI) qHTS assay for identification of artifact compounds. (AID 1845221); also: nearly all actives have a fitted effect of over 65% in size; also: potency is read from the fitted curve at half-maximal effect
Outline: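 First, 4 uM MSTI in 2% DMSO/PBS pH 7.4 was dispensed; next, compounds were added; then plates sat 1 h at room temperature without light. Finally, emission at 598 nm was recorded.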

[6] = target: Catechol O-methyltransferase (Homo sapiens) (UniProt P21964); test: Confirmatory Screen for Target Class Profiling of Small Molecule Inhibitors of Methyltransferases (AID 1745852; calls by dose curve; as to activity change, negative = inhibition: % is scaled to controls: 0 for no effect and ±100 for the full control effect); settings: MTase-Glo luminescence, SAH detection, recombinant enzyme; measured here: COMT max response; stronger effect = lower value
Sequence of Catechol O-methyltransferase (Homo sapiens) (P21964 whole entry, looked up): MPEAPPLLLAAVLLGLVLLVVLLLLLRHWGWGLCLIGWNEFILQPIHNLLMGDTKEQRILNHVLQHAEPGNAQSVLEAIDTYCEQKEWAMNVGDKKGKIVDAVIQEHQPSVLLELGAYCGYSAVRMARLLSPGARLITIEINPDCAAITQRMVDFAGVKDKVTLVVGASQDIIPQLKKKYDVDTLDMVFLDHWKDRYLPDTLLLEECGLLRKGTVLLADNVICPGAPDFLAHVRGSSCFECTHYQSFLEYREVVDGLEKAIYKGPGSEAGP

[7] = target: Guanidinoacetate N-methyltransferase (Homo sapiens) (UniProt Q14353); test: as above; settings: activity change, negative = inhibition: at 57.3 µM (top of the series) unless noted
[8] = target: Nicotinamide N-methyltransferase (Homo sapiens) (UniProt P40261); test: as above; settings: MTase-Glo luminescence, SAH detection, recombinant enzyme; measured here: NNMT max response; stronger effect = lower value
Sequence of Nicotinamide N-methyltransferase (Homo sapiens) (P40261 whole entry, looked up): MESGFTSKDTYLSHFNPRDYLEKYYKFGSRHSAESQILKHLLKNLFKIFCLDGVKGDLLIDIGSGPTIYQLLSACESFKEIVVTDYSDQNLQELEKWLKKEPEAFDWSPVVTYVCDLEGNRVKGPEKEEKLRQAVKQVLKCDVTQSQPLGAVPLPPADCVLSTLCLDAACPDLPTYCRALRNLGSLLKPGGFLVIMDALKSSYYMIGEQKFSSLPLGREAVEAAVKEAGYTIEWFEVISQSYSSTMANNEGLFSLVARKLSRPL

[9] = target: Phenylethanolamine N-methyltransferase (Homo sapiens) (UniProt P11086); test: as above; settings: MTase-Glo luminescence, SAH detection, recombinant enzyme; measured here: PNMT max response; stronger effect = lower value
Sequence of Phenylethanolamine N-methyltransferase (Homo sapiens) (P11086 whole entry, looked up): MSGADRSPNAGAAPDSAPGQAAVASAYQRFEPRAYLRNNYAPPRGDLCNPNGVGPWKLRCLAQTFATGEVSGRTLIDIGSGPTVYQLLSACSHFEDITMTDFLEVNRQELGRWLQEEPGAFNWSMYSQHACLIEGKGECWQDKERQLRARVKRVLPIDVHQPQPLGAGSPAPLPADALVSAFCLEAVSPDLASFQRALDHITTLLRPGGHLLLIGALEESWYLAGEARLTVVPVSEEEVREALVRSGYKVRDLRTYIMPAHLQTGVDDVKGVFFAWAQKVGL

[10] = target: Cytochrome P450 2D6 (Homo sapiens) (UniProt P10635); test: Cytochrome P450 family 2 subfamily D member 6 (CYP2D6) small molecule antagonists: luciferase biochemical (cell-free) qHTS assay (AID 1645840; active = well fitted curve in the direction sought with a large enough effect in the repeat runs; an effect the other way counts as inactive or inconclusive; also: nearly all actives have a fitted effect of over 55% in size; also: potency is read from the fitted curve at half-maximal effect; as to activity change, negative = inhibition: % is scaled to controls: 0 for no effect and ±100 for the full control effect)
Sequence of Cytochrome P450 2D6 (Homo sapiens) (P10635 whole entry, looked up): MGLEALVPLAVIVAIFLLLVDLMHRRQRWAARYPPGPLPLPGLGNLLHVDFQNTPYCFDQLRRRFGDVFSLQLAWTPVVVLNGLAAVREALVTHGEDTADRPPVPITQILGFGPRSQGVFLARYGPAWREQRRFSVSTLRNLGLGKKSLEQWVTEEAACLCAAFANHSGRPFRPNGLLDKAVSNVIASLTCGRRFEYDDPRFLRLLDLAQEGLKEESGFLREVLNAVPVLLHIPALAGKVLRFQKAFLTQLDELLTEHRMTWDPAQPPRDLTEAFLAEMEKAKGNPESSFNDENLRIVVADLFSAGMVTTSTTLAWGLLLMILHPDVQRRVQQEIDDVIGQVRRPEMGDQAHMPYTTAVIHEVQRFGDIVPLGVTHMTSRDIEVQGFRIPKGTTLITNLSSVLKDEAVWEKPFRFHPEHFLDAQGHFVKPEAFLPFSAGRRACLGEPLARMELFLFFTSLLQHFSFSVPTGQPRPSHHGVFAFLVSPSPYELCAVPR
Outline: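 P450-Glo luminescent screen: recombinant CYP2D6 enzyme–proluciferin substrate mix preincubated with compound 10 min at room temperature, then NADPH regeneration added for 1 h at room temperature. Detection reagent added for 20 min; luciferin light read as relative luminescence units.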

[11] = target: Cytochrome P450 2C9 (Homo sapiens) (UniProt P11712); test: Cytochrome P450 family 2 subfamily C member 9 (CYP2C9) small molecule antagonists: luciferase biochemical (cell-free) qHTS assay (AID 1645842; active = well fitted curve in the direction sought with a large enough effect in the repeat runs; an effect the other way counts as inactive or inconclusive; also: nearly all actives have a fitted effect of over 55% in size; also: potency is read from the fitted curve at half-maximal effect)
Sequence of Cytochrome P450 2C9 (Homo sapiens) (P11712 whole entry, looked up): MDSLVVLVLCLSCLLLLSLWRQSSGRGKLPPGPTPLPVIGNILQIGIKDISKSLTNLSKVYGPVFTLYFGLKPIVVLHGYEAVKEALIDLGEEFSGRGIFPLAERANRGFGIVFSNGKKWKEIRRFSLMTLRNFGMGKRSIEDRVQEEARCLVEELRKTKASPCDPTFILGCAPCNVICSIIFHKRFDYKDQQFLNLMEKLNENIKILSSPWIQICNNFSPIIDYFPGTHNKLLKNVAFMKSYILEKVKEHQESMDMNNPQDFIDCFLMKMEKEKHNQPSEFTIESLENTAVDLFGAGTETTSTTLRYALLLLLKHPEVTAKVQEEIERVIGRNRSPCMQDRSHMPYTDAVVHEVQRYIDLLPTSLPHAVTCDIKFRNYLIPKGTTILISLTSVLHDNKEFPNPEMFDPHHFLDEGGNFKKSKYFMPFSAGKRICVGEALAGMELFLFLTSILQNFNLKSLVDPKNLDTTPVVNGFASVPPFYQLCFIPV
Outline: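 Luminescence, after 20 min with luciferin detection reagent, reflected CYP2C9 turnover during a 1 h NADPH-driven reaction at 37C. Enzyme-substrate mix contained 0.4% bovine serum albumin and was preincubated with compound 10 min at room temperature.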

HaCat [12] = test: Cytotoxic Profiling of Annotated Libraries Using Quantitative High-Throughput Screening (AID 1296008); settings: Five cell lines viability, CellTiter-Glo ATP luminescence, 48-72 h; max response: stronger effect = lower value; also: nearly all actives have a fitted effect of over 60% in size; also: potency is read from the fitted curve at half-maximal effect
Outline: as §1

CRL-7250 = normal cell line; test: qHTS assay to identify novel small-molecules to repurpose for Merkel cell carcinoma treatment (AID 1296009); settings: MCC and control cell lines, CellTiter-Glo viability, 72 h; series mostly up to 92 µM; also: nearly all actives have a fitted effect of over 60% in size
Outline: (§2)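 qHTS format: cells treated with library compounds in DMSO across 8 (NPC) or 11 (MIPE) concentrations. Readout after 72 hr at 37 degree celsius was CellTiter-Glo luminescence.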

SKOV3 = test: Primary qHTS to identify gynecologic anti-cancer compounds using libraries of approved drugs and bioactive compounds (AID 1345084); settings: Gynecologic cancer cell panel viability, ATPlite luminescence, 48 h; series mostly up to 57.5 µM; also: nearly all actives have a fitted effect of over 55% in size; also: potency is read from the fitted curve at half-maximal effect
Outline: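 48 h compound exposure at 37 C, 5% CO2; five-point qHTS. ATPlite luminescence readout of cell ATP.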

HACAT [13] = test: qHTS assay to identify novel small-molecules to repurpose for Merkel cell carcinoma treatment (AID 1296009); settings: MCC and control cell lines, CellTiter-Glo viability, 72 h; at 44.8 µM (top of the series) unless noted; also: nearly all actives have a fitted effect of over 60% in size
Outline: as §2

NIH3T3 = test: as above; settings: MCC and control cell lines, CellTiter-Glo viability, 72 h; at 44.8 µM (top of the series) unless noted
Outline: as §2

COC1CCCC(C)OC(=O)Cc2cc(O)cc(O)c2C(=O)C1 (stereo not drawn)
active: Potency [2] 2.84 µM | Potency [3] 3.19 µM | Potency (HEK293) 3.6 µM | Potency (KB-3-1) 4.04 µM
inactive: Potency [1] | Potency [4]

CC(C)[C@H]1OC(=O)[C@H](Cc2ccccc2)N(C)C(=O)[C@@H](C(C)C)OC(=O)[C@H](Cc2ccccc2)N(C)C(=O)[C@@H](C(C)C)OC(=O)[C@H](Cc2ccccc2)N(C)C1=O
inactive: Potency [5]
active: Potency [2] 6.82 µM | Potency [3] 4.83 µM | Potency (HEK293) 6.11 µM

C#C[C@]1(O)CC[C@H]2[C@@H]3CC[C@H]4Cc5nc6nc7ccccc7n6cc5C[C@]4(C)[C@H]3CC[C@@]21C
active: Potency [2] 12.9 µM | Potency [3] 11.5 µM | Potency (HEK293) 14.6 µM
-2.81%: activity change, negative = inhibition [7]
-13.5%: activity [6]
-31.4%: activity [9]
inactive: Potency [1] | Potency [5]
-21%: activity [8]

CCCCCn1cc(C(=O)Oc2cccc3cccnc23)c2ccccc21
inactive: Potency [1] | Potency [10] | Potency [5] | Potency [4] | max response (HaCat [12]) 2.86% | max response (KB-3-1) -8.4% | Potency (CRL-7250) | Potency (SKOV3)
active: Potency [11] 3.38 µM

CC1=CC(=O)[C@@H](O)[C@@]2(C)C1C[C@H]1OC(=O)[C@H](O)[C@@]3(O)[C@@H](C)[C@@H](O)[C@H](O)C2[C@@]13C (stereo partly drawn)
inactive: Potency [1] | Potency [5]
active: Potency [2] 1.27 µM | Potency [3] 1.01 µM | Potency (HEK293) 2.02 µM

CCOc1ccc(Oc2ccc(OCc3cc(F)ccc3F)cc2)c(N)c1
active: Potency [11] 10.7 µM | Potency [5] 8.44 µM
inactive: Potency [1] | Potency [4] | max response (HaCat [12]) -5.94% | max response (KB-3-1) -0.382% | Potency (CRL-7250) | Potency (SKOV3)

Fc1cc(F)c2c(c1)C1C=CCC1C(c1cccnc1)N2 (stereo not drawn)
0.0443%: activity change, negative = inhibition [7]
-0.468%: activity [9]
active: Potency [10] 23.9 µM | Potency [11] 5.35 µM | Potency [2] 8.17 µM | Potency [3] 16.3 µM | Potency (HEK293) 23.1 µM | Potency (KB-3-1) 4.61 µM | Potency (SKOV3) 11.2 µM
inactive: Potency [1] | Potency [4]
-6.05%: activity [8]
-0.484%: activity [6]

CN(C(=O)C(c1ccccc1)c1ccccc1)[C@H](CN1CC[C@H](O)C1)c1ccccc1
inactive: Potency [1] | Potency [11] | Potency [5] | Potency [4] | outcome (HaCat [12]) | max response (KB-3-1) -3.45% | Potency (CRL-7250) | outcome (HACAT [13]) | Potency (SKOV3)
active: Potency [10] 0.122 µM

C[C@]12CC[C@H](O)C[C@@H]1CC[C@@H]1[C@@H]2CC[C@]2(C)[C@@H](C3=CC(=O)OC3)CC[C@]12O
inactive: Potency [1] | Potency [5] | Potency [4]
active: Potency [2] 2.84 µM | Potency [3] 4.5 µM | Potency (HEK293) 5.08 µM

C=C1C2(C)CC3C(C)(O)C4=CC(=O)OC(C)(C)C4=CCC3(C)C13C(=O)OC(C)C3(O)C2=O (stereo not drawn)
inactive: Potency [1] | max response (HEK293) -2.5% | max response (KB-3-1) -10.5% | Potency (SKOV3)
active: Potency [4] 0.733 µM

CN1C(=O)N(c2ccc(C#N)c(C(F)(F)F)c2)C(=O)[C@@]1(CO)c1ccccc1
inactive: Potency [3] | Potency [5] | Potency [4] | max response (HaCat [12]) 0.274% | max response (KB-3-1) 2.44% | Potency (CRL-7250) | Potency (SKOV3)

CCCCCCC1C(=O)O[C@H](C)[C@H](NC(=O)c2cccc(NC=O)c2O)C(=O)O[C@@H](C)[C@@H]1OC(=O)CC(C)C (stereo partly drawn)
active: Potency [1] 6.31 µM | Potency [2] 0.0115 µM | Potency [5] 1.89 µM | Potency (HEK293) 0.164 µM | Potency (SKOV3) 0.794 µM

CN1CCCCC1Cn1cc(C(=O)c2cc([N+](=O)[O-])ccc2I)c2ccccc21 (stereo not drawn)
inactive: Potency [2] | Potency [3] | Potency [4] | outcome (HaCat [12]) | max response (KB-3-1) 6.42% | outcome (HACAT [13]) | outcome (NIH3T3) | Potency (SKOV3)

CN1C(=O)[C@@H](Cc2c[nH]c3ccccc23)N=C(c2ccccc2F)c2ccccc21
inactive: Potency [1] | Potency [5] | Potency [4] | max response (HaCat [12]) -23.4% | max response (KB-3-1) -7.12% | Potency (CRL-7250) | Potency (SKOV3)
active: Potency [10] 9.52 µM | Potency [11] 6.74 µM

c1ccc([C@@H]2C[C@H]2NC2CCNCC2)cc1
inactive: Potency [1] | Potency [2] | Potency [5] | Potency [4] | max response (HEK293) -16.2% | max response (KB-3-1) -11.5% | Potency (SKOV3)
active: Potency [10] 10.7 µM

CCN1C[C@]2(COC)CC[C@H](O)[C@@]34C5C[C@@H]6[C@@H](OC)C[C@@](OC(C)=O)(C5[C@@H]6OC(C)=O)[C@H]([C@H](OC)C23)[C@@H]14 (stereo partly drawn)
inactive: Potency [1] | Potency [2] | Potency [3] | Potency [5] | Potency [4] | max response (HEK293) 3.98% | max response (KB-3-1) -0.111% | Potency (SKOV3)

C=C1C(=O)CC2OC2(C)CC2OC(=O)C(=C)C2C(O)C1OC(=O)/C(C)=C\C (stereo not drawn)
inactive: Potency [5] | Potency [4] | Potency (SKOV3)
active: Potency [2] 2.26 µM | Potency [3] 2.01 µM | Potency (HEK293) 4.53 µM

CC[C@H](O)[C@@H](C)[C@H]1O[C@@H]1C[C@H](C)/C=C/C=C(\C)[C@H]1OC(=O)C[C@H](O)CC[C@@](C)(O)[C@@H](OC(C)=O)/C=C/[C@@H]1C
active: Potency [2] 0.0058 µM | Potency (HEK293) 0.0041 µM
inactive: Potency [3] | Potency [4]

COc1cc(O)c2c(c1)CCC[C@@H](O)[C@H](O)C(=O)/C=C\C[C@H](C)OC2=O
active: Potency [2] 8.01 µM | Potency [3] 4.5 µM | Potency (HEK293) 6.4 µM
